Experimental findings from PubChem BioAssay AID686978 (National Center for Advancing Translational Sciences (NCATS), 2013) are described below.

The campaign covered roughly 420,000 compounds. About 64,000 (15%) were called active. About 27% were inconclusive and are not listed. The call rests on the fitted dose curve; in most records, active means well fitted inhibition curve with a large enough effect; inconclusive means small, poorly fitted or top-dose-only effect; inactive means flat fitted curve, though single readings scatter. These entries were drawn from the full list. A call without a number means that no potency is given here.
Potency means the concentration at half of the fitted maximal effect.

A short description of the experiment: qHTS for Inhibitors of human tyrosyl-DNA phosphodiesterase 1 (TDP1): qHTS in cells in absence of CPT. Further: nearly all actives have a fitted effect of over 55% in size. To be noted: DT40 Tdp1-/- hTDP1 cells, no CPT, ATP luminescence, 48 h; activity change, negative = growth inhibition: at 46.2 µM (top of the series). Summed up: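 No-CPT arm: Tdp1-/-;hTDP1 DT40 cells (400/well) plus compounds, incubated ≥48 hr at 37 °C. Readout CellTiter-Glo luminescence.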
With `CCN(CC)S(=O)(=O)c1ccc2c3c(cccc13)C(=O)S2`, the Potency entry was “inactive”.

With `O=C(COc1ccc(Cl)cc1[N+](=O)[O-])N1CCCCC1`, the Potency entry was “inactive”. As to `C=CCC(NCCCO)c1cccc(OC)c1OC` (configuration not stated), the Potency entry was “inactive”.

Turning to `O=C1CC2(CCCC2)Oc2ccc(Cl)cc21`, the Potency entry was “inactive”. As to `CNC(=O)c1csc(-c2ccccc2)n1`, the Potency result was “inactive”.

`Cc1ccccc1NC(=O)CSC(=O)c1ccccc1`: the Potency entry was “inactive”. As to `CCOc1cc(C2C(C(=O)c3ccco3)=C(O)C(=O)N2Cc2ccccc2)ccc1O` (configuration not stated), the Potency entry was “inactive”. Turning to `Cc1ccc(-c2nnn(CC(=O)N(CCO)C(C(=O)NC(C)(C)C)c3ccncc3)n2)cc1` (configuration not stated), the Potency entry is “inactive”. The result for `CCOC(=O)C1(Cc2ccc(O)cc2)NC(c2ccccc2F)C2C(=O)N(C)C(=O)C21` (configuration not stated) reads 20.6 µM (active); that for `Cc1ccccc1NC(=O)Cn1c(=O)n(CC2CCCO2)c(=O)c2ccccc21` (configuration not stated), “inactive”. The entry for `COc1ccc(/C=C(/NC(=O)c2ccco2)C(=O)Nc2ccc(C(C)=O)cc2)cc1` is “inactive”; for `CCOC(=O)[C@H]1[C@H]2COc3ccc(Br)cc3[C@@H]2N2C(=O)CN(C)C(=O)[C@@]12C` it is “inactive”. For the compound `CCN(CC(=O)NCCc1ccccc1)S(=O)(=O)c1ccccc1`, the Potency result was “inactive”. In the case of `COc1ccc(C)cc1NC(=O)CSc1cccc[n+]1[O-]`, the Potency result is “inactive”. Turning to `COc1ccc(C(=O)CCC(=O)Nc2cccnc2)c(OC)c1`, the Potency entry is “inactive”. The result for `CCCN1C(=O)C(NS(=O)(=O)c2ccc(N)cc2)(C(F)(F)F)C(C(=O)OC)=C1C` (configuration not stated) reads “inactive”. In the case of `COCCCn1c(SCC(=O)Nc2ccccc2)nnc1-c1ccncc1`, the Potency entry is “inactive”. `CCOC(=O)Cn1c(=O)oc2cc(S(=O)(=O)NCC3CCCO3)ccc21` (configuration not stated): the Potency result was “inactive”. As to `CCc1nonc1NC(=O)c1oc2ccc(Cl)cc2c1C`, the Potency entry was “inactive”.

With `Cc1ccc(-n2c(-c3ccc(Cl)cc3)n[nH]c2=S)cc1`, the Potency result is “inactive”. The figure for `COc1ccc(OC)c(-c2noc(N3CCN(c4cc(Cl)ccc4C)CC3)n2)c1` is 25.9 µM (active); for `CCC(C)(C)NC(=O)C1c2ccccc2Oc2ccccc21` it is “inactive”. Take `NC(=S)N/N=C/c1ccc([N+](=O)[O-])cc1`: the Potency result was “inactive”. Turning to `O=C1C2C3C=CC(C3)C2C(=O)N1c1ccc(S(=O)(=O)Nc2nccs2)cc1` (configuration not stated), the Potency entry is “inactive”.

Take `CCCc1ccc(OCC(=O)NNC(=S)NC(=O)c2ccco2)cc1`: the Potency is 20.6 µM (active). For the compound `COC(=O)c1ccc(NC(=O)CSc2nncn2-c2cccnc2)cc1`, the Potency entry was “inactive”. Turning to `CCOC(=O)[C@@H]1[C@H]2COc3cc(OC)ccc3[C@H]2N2C(=O)N(c3ccc(F)cc3)C(=O)[C@]12C`, the Potency entry is “inactive”. The entry for `CCOC1CS(=O)(=O)CC1OCC` (configuration not stated) is “inactive”; for `C=CCN(C(=O)Nc1ccc2oc(C)nc2c1)c1ccccc1` it is 20.6 µM (active); for `CCCCN1C(=O)/C(=C(/C#N)C(N)=O)c2ccccc21` it is “inactive”. As for `Cc1ccc(/C=N/NC(=O)Cn2nc(C)c(Br)c2C)o1`, the Potency result was “inactive”.

In the case of `CC(C)NC(=O)C(=O)N/N=C/c1ccco1`, the Potency result was “inactive”. The result for `CCOc1ccc(C(C(=O)NCCOC)N(CCOC)C(=O)CCC(=O)Nc2ccccn2)cc1` (configuration not stated) reads “inactive”; that for `O=C(c1ccc2c(c1)N(Cc1ccccc1)C(=O)c1ccccc1S2(=O)=O)N1CCC(Cc2ccccc2)CC1`, 5.8 µM (active). As to `COc1cccc(-c2nc(S(=O)(=O)c3ccc(C)cc3)c(NCc3ccccc3)o2)c1`, the Potency was 18.4 µM (active). Regarding `Cc1ccc(C(=O)N/C(=C/c2cccnc2)C(=O)O)cc1`, the Potency entry is “inactive”. Take `Cc1nn(CC(=O)N2CCCCC2)c(=O)c2nn(-c3ccccc3)c(C)c12`: the Potency entry was “inactive”.

As to `CC1CCCCC1NC(=O)c1cn(C)c2ccc(S(=O)(=O)N3CCOCC3)cc2c1=O` (configuration not stated), the Potency entry is “inactive”. `CCCCOc1ccc(Cl)cc1CSc1nncn1N`: the Potency result is “inactive”. As for `Cn1c(SCC(=O)N2CCOCC2)nnc1-c1ccc(NC(=O)c2ccccc2F)cc1`, the Potency result was “inactive”. As for `CC(=O)N1CCN(CCN=CC2=C(O)CC(C)(C)CC2=O)CC1`, the Potency entry is “inactive”.

`O=C(Nc1ccc([N+](=O)[O-])cc1)c1cnn2c1NC(=C1CC1)C=C2C(F)F`: the Potency result was “inactive”. The entry for `Cc1ccc(-c2c(N)nc3ncccn23)cc1` is “inactive”.

In the case of `O=C(CSc1ccccc1)Nc1nnc(/C=C/c2ccccc2)s1`, the Potency result is “inactive”. With `Cc1nn(C)cc1S(=O)(=O)N1CCN(c2ccc(F)cc2)CC1`, the Potency result is “inactive”.

Consider `COc1cccc(N2C(=O)C3CCCN3C2c2ccc(F)cc2)c1` (configuration not stated), for which the Potency entry is “inactive”. Consider `CCOC(=O)[C@]12CCC=C1N(Cc1ccccc1)C(=O)[C@H](CC(=O)N1CCCC1)C2`, for which the Potency result was “inactive”. For `CCOc1cc(/C=N/NC(=O)CN2CCCCC2)ccc1O`, the Potency result was “inactive”. With `COCCNC(=O)C1CCN(S(=O)(=O)c2ccc3c(c2)OCCO3)CC1`, the Potency result was “inactive”. Turning to `COC(=O)c1ccc(CSc2nncn2C)cc1`, the Potency entry was “inactive”. With `COc1ccc(NS(=O)(=O)c2cc(NC(=O)C3CCCCC3)ccc2N2CCOCC2)cc1`, the Potency is 13 µM (active).

Regarding `CCCN(CCC)C(=S)Nc1cc(C(=O)OC)ccc1C(=O)OC`, the Potency is 18.4 µM (active).

As to `COc1cccc(/C(C)=N/Nc2ncc(Cl)cc2Cl)c1`, the Potency result was “inactive”. With `CCOC(=O)c1nnn(-c2nonc2-n2cccc2)c1CN1CCOCC1`, the Potency result was “inactive”. The entry for `COc1cc(NS(=O)(=O)c2ccc(NC(=S)NC(=O)c3ccc(Br)cc3)cc2)ncn1` is “inactive”; for `Fc1ccc2[nH]c3c(N4CCN(Cc5ccc6c(c5)OCO6)CC4)ncnc3c2c1` it is 2.31 µM (active); for `CN(c1ccccc1)S(=O)(=O)c1cccc(C(=O)NNC(=O)c2ccncc2)c1` it is “inactive”. `COc1ccc(S(=O)(=O)N2CCC(C(=O)NCc3ccco3)CC2)cc1C`: the Potency result was “inactive”. As for `Cn1c(NC(=O)c2ccc3c(c2)OCO3)cc(=O)n(C)c1=O`, the Potency result was “inactive”. In the case of `CCCCn1c(N)c(N(CCC(C)C)C(=O)c2ccc([N+](=O)[O-])o2)c(=O)[nH]c1=O`, the Potency result is “inactive”.

For `CCCNC(=O)C1(C)CCCN(Cc2cccc(C(F)(F)F)c2)C1` (configuration not stated), the Potency is 25.9 µM (active). Turning to `Cc1cc(C)c(C(N)=O)c(Cl)n1`, the Potency result is “inactive”. With `Cc1ccc(NC(=O)CN(C)C(=O)c2ccc(Cl)c(S(=O)(=O)NCc3ccco3)c2)cc1`, the Potency entry was “inactive”. With `CCOc1ccc(CNC(=O)Cn2cc3c(n2)-c2c(oc(C(=O)N4CCCC4)c2C)CC3)cc1`, the Potency is 20.6 µM (active). As for `CCCN(C(=O)Cn1cc(S(=O)(=O)N2CCN(c3ccccc3F)CC2)c2ccccc2c1=O)c1cccc(C)c1`, the Potency was 18.4 µM (active). In the case of `CCC(C)(C)c1ccc(Oc2ccc(NC(=O)COC(=O)C3=COCCO3)cc2)cc1`, the Potency is 25.9 µM (active). The result for `CCN(CCCNC(=O)Cn1ncc2c([nH]c3ccccc32)c1=O)c1cccc(C)c1` reads “inactive”.
